# Measurements as given in PMC4336329 (PLoS ONE, 2015).
# About 14,000 (4.5%) of roughly 310,000 compounds showed an effect of 50% or more. Effects have a minus sign here. The sample holds strong results, similar compounds and a random draw of the others, so the mix is not that of the screen.
# Target: human ether-à-go-go-related gene (hERG) potassium channel (human, UniProt Q12809)
# Experiment: primary screen, population patch clamp on CHO cells stably expressing hERG; higher = less effect of the substance
# 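Note: peak tail current of the secondary pulse compared with the same well before compound.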
# Sequence of human ether-à-go-go-related gene (hERG) potassium channel (Q12809 whole entry, looked up): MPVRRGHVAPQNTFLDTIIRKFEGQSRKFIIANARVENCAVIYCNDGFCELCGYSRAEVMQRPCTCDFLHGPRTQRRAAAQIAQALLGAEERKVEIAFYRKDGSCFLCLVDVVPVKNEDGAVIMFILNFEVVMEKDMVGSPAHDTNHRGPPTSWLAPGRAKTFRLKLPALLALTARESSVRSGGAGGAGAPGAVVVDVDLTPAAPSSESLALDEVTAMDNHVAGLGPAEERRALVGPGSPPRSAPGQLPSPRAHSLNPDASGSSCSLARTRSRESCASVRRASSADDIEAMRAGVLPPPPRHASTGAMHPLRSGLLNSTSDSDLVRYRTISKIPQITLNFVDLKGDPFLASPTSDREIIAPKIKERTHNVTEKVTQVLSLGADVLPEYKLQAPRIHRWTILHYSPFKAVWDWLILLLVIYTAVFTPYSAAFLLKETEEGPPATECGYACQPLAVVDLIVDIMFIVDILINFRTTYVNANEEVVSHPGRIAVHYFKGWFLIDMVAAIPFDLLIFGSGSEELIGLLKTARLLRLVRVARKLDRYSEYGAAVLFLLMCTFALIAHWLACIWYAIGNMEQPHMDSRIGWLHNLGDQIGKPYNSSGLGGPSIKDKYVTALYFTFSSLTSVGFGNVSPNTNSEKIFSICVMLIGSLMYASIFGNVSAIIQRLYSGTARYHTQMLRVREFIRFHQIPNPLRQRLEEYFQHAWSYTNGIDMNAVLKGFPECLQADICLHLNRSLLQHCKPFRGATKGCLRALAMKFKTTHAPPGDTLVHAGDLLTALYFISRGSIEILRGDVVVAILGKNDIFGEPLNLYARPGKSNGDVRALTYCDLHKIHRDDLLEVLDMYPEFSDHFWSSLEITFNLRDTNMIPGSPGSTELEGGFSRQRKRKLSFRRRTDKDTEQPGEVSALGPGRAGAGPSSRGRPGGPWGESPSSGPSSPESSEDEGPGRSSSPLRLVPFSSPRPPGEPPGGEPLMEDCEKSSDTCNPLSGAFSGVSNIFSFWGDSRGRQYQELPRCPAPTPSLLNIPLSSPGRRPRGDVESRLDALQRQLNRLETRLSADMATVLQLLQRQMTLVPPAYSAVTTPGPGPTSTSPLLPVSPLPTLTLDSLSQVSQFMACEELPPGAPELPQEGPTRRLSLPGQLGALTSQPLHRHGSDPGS
row,Compound,"hERG current change (%, negative = inhibition) at 10uM"
1,O=C(O)c1ccccc1C(=O)c1ccc(-c2ccccc2)cc1,17.2%
2,COc1ccc(C(=O)NCCN2CCCC2)cc1.Cl,3.56%
3,COc1ccc2c(c1)c(=O)c(C(=O)c1ccccc1)cn2Cc1ccc(C)cc1,-75%
4,COc1ccc(OC)c(C2CC(=O)N3CN(c4ccccc4)CSC3=C2C#N)c1 (stereo not shown),9.38%
5,CCOC(=O)N1CCN(C(=O)/C(=C/c2cccc3ccccc23)NC(=O)c2ccc(OC)cc2)CC1,-50.9%
6,CC1CCN(C(=O)c2ccc(CS(=O)(=O)Cc3ccccc3)cc2)CC1,-33.6%
7,O=C(CCN1C(=O)S/C(=C\c2ccccc2)C1=O)NCCCn1ccnc1,-38.4%
8,COc1ccccc1CN1CCCC(C(=O)c2ccccc2SC)C1 (stereo not shown),-71.1%
9,COc1ccc(C(=O)Nc2ccc(C(=O)NCCc3ccc(OC)c(OC)c3)cc2)cc1,30.5%
10,COc1ccc(NS(=O)(=O)c2cccc(C(=O)NCC(c3ccc(OC)cc3)N3CCOCC3)c2)cc1 (stereo not shown),-26.1%
11,CC(C)(C)C(=O)Nc1ccc(S(=O)(=O)c2ccc(NC(=O)C(C)(C)C)cc2)cc1,18.6%
12,Cc1ccc(-c2nnc(N3CCCCC3)c3ccccc23)cc1,-11.2%
13,CCOc1cc(CNCc2ccccn2)cc(Cl)c1OCC.Cl,-0.796%
14,CCCCCOc1ccc(/C(C)=N/NC2=NCCN2)cc1,-39.8%
15,O=C(O)[C@@H]1CCCN(S(=O)(=O)c2cccc3cccnc23)C1,11.6%
16,CCCNS(=O)(=O)c1ccc(OCC(=O)N2CCN(Cc3ccc4c(c3)OCO4)CC2)c(C)c1,-61.6%
17,COCCCNC(=O)CS(=O)(=O)Cc1nc(-c2cccc(OC)c2)oc1C,7.73%
18,Cc1ccc(-n2ncc3c(SCC(=O)Nc4cc(C)on4)ncnc32)c(C)c1,17.9%
19,NC(=O)COn1c(SCC(N)=O)nc2ccccc2c1=O,19.3%
20,COc1ccc(N2CCN(S(=O)(=O)CCNC(=O)COc3ccccc3C)CC2)cc1,1.17%
21,CCN(CC(=O)Nc1cccc(OC)c1)CC(=O)Nc1ccc(C)cc1Cl,-10.4%
22,Cn1c(-c2ccccc2)cnc1NCc1cccc([N+](=O)[O-])c1,-72%
23,COc1cc2c(cc1OC)CN(C(=S)Nc1ccc(OC(F)F)cc1)CC2,-38.8%
24,COc1ccc(CCNCc2ccncc2)cc1.O=C(O)C(=O)O,-13.7%
25,O=C(NCc1ccc2c(c1)OCO2)c1ccc(CN2CCOCC2)cc1,15.3%
26,COCCNS(=O)(=O)c1ccc(OCC(=O)N2CCc3ccccc3C2)c(Cl)c1,-43.5%
27,COc1ccc(CNC(=O)CSc2nc3c(oc4ccccc43)c(=O)n2CC2CCCO2)cc1 (stereo not shown),-60.6%
28,O=C(C1CCN(Cc2nc(-c3ccc(Cl)cc3)no2)CC1)N1CCOCC1,-61.9%
